# From PubChem
# Chronic BCR inh – qHTS Assay to Find Inhibitors of Chronic Active B-Cell Receptor Signaling | actives 0.05% (n = 340,000) | Potency, µM (titrated, usually from 46.1 µM), for inactives: at the top dose activity change, negative = inhibition, hits mostly inhibitors | ABC-DLBCL IkBa-CBG/CBR reporter, luminescence ratio, 4 h | AID 493014, 2011; active means well fitted inhibition curve with a large enough effect in the signal ratio, with a control signal flat, not every such curve was filed as active; inconclusive means small, poorly fitted or top-dose-only effect, or effect the other way, or a change in a side signal; the % refers to the signal ratio;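 further: potency means the concentration at half of the fitted maximal effect; plate controls were basal doxycycline-induced cells for no effect and cells given 10 µM MG132 for full effect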
#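 Concentration-response series (up to 46 uM) were applied to TMD8 dual-reporter cells for 4 h at 37C with doxycycline. Green/red ratio, after filter-overlap correction, defined %Activity; red signal alone was normalised to basal cells and zero luminescence.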
# MCF10A rereplic – A quantitative high throughput screen for small molecules that induce DNA re-replication in MCF 10a normal breast cells; MCF 10A DNA re-replication, Hoechst nuclear intensity, 48 h; Potency, µM (series often up to 46.1 µM), for inactives: at the top dose activity, positive = re-replication, most hits filed as activators; actives 2.9% (n = 350,000); AID 624296, 2012; further: potency means the concentration at half of the fitted maximal effect; % of control where 0% means no effect; nearly all actives have a fitted effect of over 50% in size
# IL-1B inflam inh – qHTS for Inhibitors of Inflammasome Signaling: IL-1-beta AlphaLISA Primary Screen. THP-1 LPS/ATP IL-1B secretion, AlphaLISA, 16 h; stronger effect = lower value. activity change, % at 57.5 µM. actives 4.7% (n = 360,000); in the data active means activity change below about -50%; inconclusive means mostly about -30% to -49%; further: on the % scale 0 is the no-effect control and ±100 the full control effect
#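 Secreted IL-1B measured by AlphaLISA bead assay after 16 h compound exposure of THP-1 cells; compounds (final up to 57.5 uM) added 1 h before LPS (250 ng/mL) and ATP (1.25 mM) stimulation; lower signal means less secretion.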
# TDP1 cell noCPT – qHTS for Inhibitors of human tyrosyl-DNA phosphodiesterase 1 (TDP1): qHTS in cells in absence of CPT; DT40 Tdp1-/- hTDP1 cells, no CPT, ATP luminescence, 48 h; Potency, µM (doses to about 46.2 µM), without a hit: top-dose activity change, negative = growth inhibition, hits mostly inhibitors; actives 15% (n = 420,000); AID 686978, 2013; further: potency means the concentration at half of the fitted maximal effect; on the % scale 0 is the no-effect control and ±100 the full control effect; nearly all actives have a fitted effect of over 55% in size
#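 Camptothecin absent (DMSO only). Human TDP1-complemented DT40 knockout cells, 400 cells/well, 37 °C for minimum 48 hr; ATP measured via CellTiter-Glo, 30 min dark incubation, luminescence.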
# DT40 TDP1 CPT – qHTS for Inhibitors of human tyrosyl-DNA phosphodiesterase 1 (TDP1): qHTS in cells in presence of CPT; AID 686979, 2013; Potency, µM (top dose mostly 46.2 µM), inactives show at the highest dose activity change, negative = growth inhibition, most hits filed as inhibitors; chicken DT40 Tdp1-/-;hTDP1 cells + 20 nM CPT, ATP luminescence, 48 h; actives 12% (n = 420,000); further: potency means the concentration at half of the fitted maximal effect; on the % scale 0 is the no-effect control and ±100 the full control effect; nearly all actives have a fitted effect of over 55% in size
#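 Chicken DT40 Tdp1-/- cells complemented with human TDP1, 400 cells/well, exposed to compounds plus 20 nM camptothecin for at least 48 h at 37 C; viability read as ATP content by CellTiter-Glo luminescence.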
# SW480 rerep – A quantitative high throughput screen for small molecules that induce DNA re-replication in SW480 colon adenocarcinoma cells. AID 624297, 2012. SW480 DNA re-replication, Hoechst DNA content imaging, 48 h. actives 1.8% (n = 340,000). Potency, µM (series often up to 46.1 µM), for inactives: at the highest dose re-replication activation, usual class: activators; further: potency means the concentration at half of the fitted maximal effect; % of control where 0% means no effect; nearly all actives have a fitted effect of over 55% in size
#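 Quantitative HTS format with DMSO vehicle controls; 48 hr drug incubation at 37 C, then 40 min Hoechst staining and scanning imager measurement at 405 nm excitation.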
# Numbers without * were called inactive; ? = inconclusive; / = not tested or not shown; [ ] = dose if it differs, or a comment. Hits are enriched below; roughly 19% of the tested compounds scored in any of these assays. Unless noted, the call rests on the fitted dose curve; in most records, active means well fitted curve in the direction sought with a large enough effect; inconclusive means small, poorly fitted or top-dose-only effect, or another doubt; inactive means no such curve, though single readings can be large; an effect the other way counts as inactive or inconclusive.
SMILES,Chronic BCR inh,MCF10A rereplic,IL-1B inflam inh,TDP1 cell noCPT,DT40 TDP1 CPT,SW480 rerep
COc1ccc(-c2sc3ccccc3c2-c2ccc(OCCN(C)C)cc2)cc1,-1.3%,?,-26.9,23.1µM*,?,?
O=C(Nc1cccc(Cl)c1)NC1CC2CCC(C1)N2Cc1ccco1 (configuration not stated),6.4%,8.5%,-4.9,?,?,-1.0%
COc1ccc(OCC(=O)N(C)CC2COc3ccccc3O2)cc1 (configuration not stated),-8.7%,?,-5.3,?,18.4µM*,18.3%
Cc1cccc(NC(=O)c2ccc(C)c(S(=O)(=O)N3CCOCC3)c2)n1,/,2.2%,0.6,-1.1%,4.6%,-80.0%
O=C(/C=C/[C@H]1O[C@@H](n2cnc3c(NC(=O)c4ccccc4)ncnc32)[C@H](O)[C@@H]1O)N[C@@H](CO)Cc1c[nH]c2ccccc12,/,/,-22.8,2.0%,-2.0%,/
CC(=O)Nc1ccc(S(=O)(=O)N(CC(=O)NCC2CCCO2)Cc2ccccc2Cl)cc1 (configuration not stated),/,/,7.3,?,-22.8%,/
COc1ccc(CNC(=O)C2CCN(S(=O)(=O)c3ccc4c(ccn4C)c3)CC2)cc1,/,/,/,?,-4.8%,/
O=C(NCc1cccnc1)c1ccc(COc2ccccc2Cl)cc1,-14.8%,4.8%,3.1,13µM*,?,?
Cc1cccc(N=Nc2c(C)c(C#N)c(O)[nH]c2=O)c1,8.0%,-0.3%,47.6,9.3%,32.9%,-10.9%
COc1cccc(CN(C)CC2CCCN(CCc3ccccc3C)C2)c1 (configuration not stated),-1.7%,17.3%,-25.5,18.4µM*,?,8.1%
COc1c(C)cc(Br)cc1C(=O)Nc1ccc(N2CCN(S(C)(=O)=O)CC2)cc1,2.5%,-8.7%,-7.5,-29.7%,?,-1.7%
COc1cccc(CN(C)C(=O)c2cnn(-c3nccc(-c4ccc5c(c4)OCO5)n3)c2C)c1,/,/,/,-0.1%,0.6%[9.04 µM],/
COc1ccc(NC(=S)N2CCN(S(=O)(=O)c3ccccc3)CC2)cc1,0.3%,2.4%,-4.0,13.7%,-8.5%,-24.0%
CC(=O)Nc1cc(C(=O)N2CCOCC2)ccc1S(=O)(=O)c1ccc(C)cc1,0.6%,0.2%,7.2,2.5%,-10.6%,3.5%[9.22 µM]
CCCc1cc(=O)oc2cc(C)cc(OC(C)C(=O)N[C@@H](Cc3c[nH]c4ccccc34)C(=O)O)c12 (some centres not stated),8.1%,14.6%,18.6,-6.6%,-8.2%,3.5%
CC1Cc2nc(SCC(N)=O)n(Cc3ccccc3)c(=O)c2S1 (configuration not stated),-3.6%,-17.3%,-11.3,-20.7%,-1.9%,0.0%
O=C(CSc1nc2ccc(Cl)cc2[nH]1)NCc1ccco1,1.9%,?,-67.1*,?,-22.3%,-1.6%
CCCCSc1nnc(-c2ccc(C)cc2)c2ccccc12,?,?,6.2,18.4µM*,20.6µM*,0.9%
CCCN1Cc2cc(OC)ccc2-c2ccccc2S1(=O)=O,6.6%,?,5.0,-11.7%,-13.7%,0.4%
CCO[C@H]1OC(C(=O)N2CCN(Cc3ccccc3)CC2)=C[C@@H](C2CCCCC2)[C@@H]1CCCO,-2.5%,?,-60.2*,9.2µM*,9.2µM*,?
Cc1cccc(CCn2c(=O)c3ccccc3n(Cc3cccc(F)c3)c2=O)c1,/,/,/,23.1µM*,18.4µM*,/
Cn1nc(-c2ccccc2F)c2cc(C(=O)N3CCN(c4ccc(F)cc4)CC3)sc21,/,/,/,16.4µM*,?,/
